Source: PubChem BioAssay AID743446 (Broad Institute, 2014)
Potency and affinity values are given separately. Values without a mark were called inactive. No rule for the calls is given here.

assay: viability loss in HEK293 cells – cell-based, plate reader, cherry-picked samples, cytotoxicity control, dose response (AID 743446); details: hits give low values; at 26 µM unless noted

SMILES | max activity
O=C1CC(c2ccc3c(c2)OCO3)Sc2nc3ccccc3n21 (stereo not given) | -8.84% [at 0.38 µM]
CC(=O)Nc1ccc(S(=O)(=O)c2ccnc3cc(Cl)ccc23)cc1 | -26.3% [at 12 µM]
Cc1ccc2nc(-c3ccc(NC(=O)C4CCCO4)cc3)[nH]c2c1 (stereo not given) | 41.8%
O=C(CN1C(=O)c2ccccc2S1(=O)=O)c1ccccc1Cl | 32.4%
Cc1ccccc1N=CC1=C(O)c2ccccc2C1=O | 12.1% [at 0.05 µM]
COc1cccc(-c2cc(C(=O)Nc3cccc(O)c3)no2)c1 | -7.14%
O=C(CN1C(=O)c2ccccc2S1(=O)=O)c1ccc(F)c(F)c1 | 11.6%
O=C(CN1C(=O)c2ccccc2S1(=O)=O)c1ccccc1F | 74.6%
O=C(O)c1cccc(COc2ccc(CO)cc2Cl)c1 | 13.3% [at 6 µM]
CCN(CC)S(=O)(=O)c1cc(C(=O)OCC(=O)Nc2ccc(-c3nc4ccc(C)cc4s3)cc2)ccc1F | -18.3%
